Measurements published in PubChem BioAssay (NCI).
The panel holds about 83,000 compounds, 20% with a hit somewhere; the sample as a whole holds those more often.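 Compound tested at a single concentration for 48 hours in 96-well plates; a percent growth value below 10 was scored as active.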 Values without a mark were called inactive. Activity calls are given as the source filed them.

Legend:
Assay in all cases: NCI-60 one-dose screen, 48 h (100 = growth as untreated, 0 = no growth, -100 = all killed)
Settings in all cases: 10 µM unless noted
NCI-H23 lung = tested on: NCI-H23 lung
NCI-H226 lung = tested on: NCI-H226 lung
NCI-H322M lung = tested on: NCI-H322M lung
HOP-62 NSCLC = tested on: HOP-62 NSCLC
HOP-92 NSCLC = tested on: HOP-92 NSCLC
A549/ATCC NSCLC = tested on: A549/ATCC NSCLC
786-0 renal = tested on: 786-0 renal
COLO 205 colon = tested on: COLO 205 colon
NCI-H460 lung = tested on: NCI-H460 lung
NCI-H522 lung = tested on: NCI-H522 lung

SMILES | growth (NCI-H23 lung) | growth (NCI-H226 lung) | growth (NCI-H322M lung) | growth (HOP-62 NSCLC) | growth (HOP-92 NSCLC) | growth (A549/ATCC NSCLC) | growth (786-0 renal) | growth (COLO 205 colon) | growth (NCI-H460 lung) | growth (NCI-H522 lung)
O=C1/C(=C\c2cn(Cc3ccccc3)c3ccc(Br)cc23)c2ccccc2N1c1c(Cl)cccc1Cl | 96.9% | 91.6% | 96.8% | 98.5% | 57.1% | 90.5% | 99.2% | 108% |  | 
CCN(CC)CCOC(COc1cc(C)cc(C)c1)COc1cc(C)cc(C)c1 | 37.9% | 54.4% |  | 54.3% | 22.7% | 47.8% | 44.9% | -15.8% (active) | 9.62% (active) | 35.4%
COc1ccc(C(O)c2cc3c(N)c(C(=O)Nc4ccccc4)sc3nc2C)cc1 (configuration not stated) | 29.7% | 51.1% |  | 18.8% | 30.3% | 13.4% | 29.3% | -58.9% (active) | 3.3% (active) | -55.9% (active)
CC[C@@]12C=CCN3CC[C@]4(c5cc(NC(=O)COc6cc(OCC(=O)Nc7cc8c(cc7OC)N(C)[C@H]7[C@@](O)(C(=O)OC)[C@H](OC(C)=O)[C@]9(CC)C=CCN%10CC[C@]87[C@@H]%109)cc7oc(-c8ccccc8)cc(=O)c67)c(OC)cc5N(C)[C@@H]4[C@](O)(C(=O)OC)[C@H]1OC(C)=O)[C@H]32 | 0.327% (active) | 23.7% |  | 17.3% | 33.9% | 51.7% | 41.4% | 40.2% | 0.985% (active) | -27.7% (active)
COc1ccc(-n2cc(-c3cc(OC)c(OC)c(OC)c3)n(C(C)=O)c2=O)cc1 | 95% | 94.6% |  | 126% | 85.7% | 99.8% | 64.5% | 91.5% | 109% | 77.4%
CCC(C)C(N)C(=O)NNc1n[nH]c(=S)n1N (configuration not stated) | 102% | 101% |  | 105% | 97.6% | 102% | 102% |  | 103% | 89%
FCc1nc2nc(Cl)c(Cl)nc2[nH]1 | 99.3% | 104% |  | 94.8% | 81.2% | 98.9% | 103% | 109% | 108% | 
O=C(N/N=C/c1ccc(F)cc1)c1ccccc1Nc1cccc(C(F)(F)F)c1 | 104% | 95.8% |  | 109% | 76.4% | 53.3% | 95.5% | 120% | 101% | 
O=C(Nc1ccc(Nc2ncccn2)cc1)NC1C=c2ccccc2=CC1 (configuration not stated) | 104% | 96.7% |  | 113% | 110% | 93.1% | 104% | 123% | 104% | 99.3%
COc1ccc(C(=O)c2cc(C)c(OC)c(C)c2)c(OC)c1O | 31.7% | 7.47% (active) |  | 12.9% | -0.0707% (active) | 14.5% | 15.2% | 66.8% | 2.04% (active) | -9.43% (active)
O=S(=O)(NCCNc1nccc(-c2c(-c3cccc(F)c3)nc3occn23)n1)c1cccc2ccccc12 | 75.8% | 53.6% |  | 71% | 47% | 44.1% | 48% | 40.7% | 58.2% | 46.2%
Cc1ccccc1-c1cc(Cc2ccc(F)cc2)c(=O)[nH]n1 | 98.3% |  | 94.3% | 95% | 99.8% | 33.4% | 111% | 108% | 107% | 95.1%
COc1ccccc1/C=C1\Oc2cc(OCCCN3CCCC3)ccc2C1=O | 83% |  | 96.5% | 88.5% | 63.1% | 99.9% | 94% | 96.4% | 95.9% | 104%
CCCCCCN(C)Cc1ccc(OCCOc2ccc(CN(C)CCCCCC)cc2)cc1 | 11% |  | 3.16% (active) | 17.9% | -9.72% (active) | 44% | -72.6% (active) | -67.4% (active) | -77.5% (active) | 35.3%
COc1ccccc1-c1c(-c2ccc(Cl)cc2)c2cc3c(cc2[nH]c1=O)OCCO3 | 72.8% |  | 89% | 89.8% | 80.7% | 63.6% | 85.4% | 92.6% | 66.3% | 62.4%
NC(=O)CN1CCN(c2ccccc2Cl)CC1 | 99.7% |  | 94.3% | 104% | 103% | 111% | 91.6% | 110% | 111% | 92.3%
COc1cc(NCCCN(CC(C)C)C2CCCC2)c2ncccc2c1 | 62.5% |  | 101% | 82.9% | 59.5% | 79% | 58.2% | 65.1% | 54.8% | 60%
Nc1nc(SN=Nc2ccc(S(N)(=O)=O)cc2)c2[nH]cnc2n1 | 8.88% (active) |  | 56.4% | 19.8% | -6.95% (active) | 24.1% | 15.7% | -30.6% (active) | 4.68% (active) | -9.91% (active)

SMILES | growth (NCI-H23 lung) | growth (NCI-H226 lung) | growth (NCI-H322M lung) | growth (HOP-62 NSCLC) | growth (HOP-92 NSCLC) | growth (A549/ATCC NSCLC) | growth (786-0 renal) | growth (COLO 205 colon) | growth (NCI-H460 lung) | growth (NCI-H522 lung)
O=C1Nc2ccccc2/C1=C\c1cccc(/C=C2/C(=O)Nc3ccccc32)n1 | -15.9% (active) |  |  | -61.3% (active) | -31.7% (active) | 6.25% (active) | -84.4% (active) | -85.7% (active) | -60.9% (active) | 10%
C=C1C(=O)O[C@H]2[C@H]1CC/C(COC(=O)CCCCCC(=O)OC/C1=C/CC[C@@]3(C)O[C@H]3[C@H]3OC(=O)C(=C)[C@@H]3CC1)=C\CC[C@@]1(C)O[C@@H]21 |  | 52% | 86.3% | 85.6% | -1.51% (active) | 80.6% | 7.09% (active) |  | 76.4% | -72.5% (active)
CCCCCCCCN1C(=O)/C(=c2\sc3n(c2=O)C2C(NN=3)N(CC)C(=O)N2CC)c2ccccc21 (configuration not stated) | 79.1% |  | 83% | 47.3% | 62.7% | 75.9% | 65.7% |  | 88% | 66.6%
O=C(O)/C=C\C(=O)N1C/C(=C\c2ccccc2Cl)C(=O)/C(=C/c2ccccc2Cl)C1 | -24.9% (active) |  | 4.69% (active) | -24% (active) | 2.77% (active) | 7.96% (active) |  | -67.4% (active) | -40.9% (active) | -87.2% (active)
COc1ccc2c(c1)c(CC(=O)NCCOCCOCC(=O)Nc1ccc(OC)c(C(N)=O)c1O)c(C)n2C(=O)c1ccc(Cl)cc1 |  | 91.5% | 92.7% | 88.8% | 91.3% | 85.7% | 73.8% |  | 101% | 81.3%
COc1cc(/C=C/C(=O)c2ccc(Nc3ncnc4ccccc34)cc2)cc(OC)c1 | 72% |  | 76% | 139% | 87.3% | 41.2% | 52.1% | 151% | 81.4% | 71.4%
O=C1CCC(NC(=S)Nc2ccccc2)N1 (configuration not stated) | 91.2% |  |  | 109% | 102% | 101% | 105% | 120% | 115% | 92.8%
O=C(O)c1ccc[n+](CC(=O)N2CCN(c3cc4c(cc3F)c(=O)c(C(=O)O)cn4C3CC3)CC2)c1 | 87.7% |  | 103% | 105% | 109% | 106% | 58.9% | 45.4% | 95.6% | -86.6% (active)
CCCC1C(C(=O)OCC)=C(N)Oc2cc(O)ccc21 (configuration not stated) | 90.7% |  | 109% | 76.7% | 74.8% | 101% | 95.1% | 96.3% | 93.1% | 77.2%
Cc1cc(Nc2cccc(C(F)(F)F)c2)n2c(nc3ccccc32)c1C#N | 25.1% |  |  | 53.6% | -2.32% (active) | 43.7% | 58.9% | 36.9% | 17% | 20.7%
C=C1C(=O)O[C@H]2[C@H]1CC/C(COC(=O)CCCc1c[nH]c3ccccc13)=C\CC[C@@]1(C)O[C@@H]21 | 65.9% |  | 104% | 89.8% | 44.6% | 72% | 14.2% | 64.8% | 85.9% | 39.9%
COc1cc2nc(-c3ccc(C#N)cc3)[nH]c(=O)c2cc1OC | 104% |  | 211% | 92.8% | 127% | 15.5% | 61.3% | 132% | 105% | 104%
CCC1(CC)NC(=O)c2c(c3ccc(Cl)c(Cl)c3n2C)C1C#N (configuration not stated) | 93% |  | 103% | 81.2% | 62.1% | 88.6% | 94.3% |  | 98.7% | 86.5%
CC1(C)[C@H](O)CC[C@]2(C)[C@@H]1CC[C@@]13C[C@@H](CC[C@H]12)[C@@](O)(CO)C3 | 105% |  | 113% | 103% | 126% | 107% | -45% (active) | 119% | 104% | 92.1%
NC(=S)N/N=C/c1ccc(OC(=O)COc2cc(Cl)c(Cl)cc2Cl)cn1 | 28.1% |  | 57.2% | 85.6% | 48.6% | 107% | 19.9% | 117% |  | 23.8%
N#Cc1c(Nc2ccccc2)nn2cc(-c3nc4ccccc4s3)c(N)nc12 | 60.3% |  | 86.2% | 92.9% | 80.6% | 80.6% | 76.3% | 114% | 61.8% | 72.8%
COc1cc2nc(-c3ccc(C(F)(F)F)cc3)cc(OCCCN3CCCCC3)c2cc1OC | 57.9% |  | 62.3% | 57.6% | 27.9% | 44.4% | 48.4% | 11.6% | 17.7% | 33.6%
